Inconclusive results are not listed. Activity calls are given as the source filed them. How the source made its calls, unless noted: active means hit-call score of the fitted dose curve at least 0.9, where 1 is the maximum; inconclusive means response in the unintended direction; inactive means score below 0.9.
Key:
[1] = ATG_Oct_MLP_CIS: Attagene CIS-FACTORIAL HepG2 Assay for human Octamer-Binding Transcription Factor (Oct) (AID 2282993; active means hit-call score of the fitted dose curve at least 0.9, where 1 is the maximum; inactive means score below 0.9); details: HepG2 Attagene cis-factorial Oct reporter, mRNA; actives raise or lower the signal
In short: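 HepG2 cells transiently transfected with cis-promoter-driven multiplexed reporter transcription units, dosed for 24 h. Reporter mRNA quantified by RT-PCR, fluorescent labelling, HpaI digestion and capillary electrophoresis; bidirectional fits versus DMSO baseline.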

[2] = target: Cellular tumor antigen p53 (Homo sapiens) (UniProt P04637); experiment: ATG_p53_CIS: Attagene CIS-FACTORIAL HepG2 Assay for human p53 Transcription Factor (AID 2282994; active means hit-call score of the fitted dose curve at least 0.9, where 1 is the maximum; inactive means score below 0.9); details: HepG2 p53 cis-element reporter, Attagene mRNA; actives raise or lower the signal
In short: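 Multiplexed reporter mRNA assay in human HepG2 liver cells; cis-regulated units report endogenous factor activity. Values come from bidirectional curve fitting against DMSO negative control after 24 h treatment.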

[3] = BSK_3C_TissueFactor: BioMAP Diversity Plus: 3C Assay for Tissue Factor Biomarker Activity (AID 2282997; active means hit-call score of the fitted dose curve at least 0.9, where 1 is the maximum; inactive means score below 0.9); details: BioMAP 3C HUVEC, tissue factor biomarker readout; actives raise or lower the signal
In short: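 Values derive from bidirectional curve fitting against DMSO of Tissue Factor ELISA signals, taken 24 h after dosing primary human umbilical vein endothelial cells.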

[4] = BSK_3C_uPAR: BioMAP Diversity Plus: 3C Assay for Urokinase-type plasminogen activator receptor (uPAR) Biomarker Activity (AID 2282998; active means hit-call score of the fitted dose curve at least 0.9, where 1 is the maximum; inactive means score below 0.9); details: BioMAP 3C HUVEC, uPAR biomarker ELISA; actives raise or lower the signal
In short: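 Human umbilical vein endothelial primary cells were exposed to test chemical for 24 h. Cell-surface uPAR was then quantified by ELISA, and responses were fitted bidirectionally against DMSO as negative control and baseline.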

[5] = BSK_3C_VCAM1: BioMAP Diversity Plus: 3C Assay for Vascular cell adhesion molecule 1 (VCAM1) Biomarker Activity (AID 2282999; active means hit-call score of the fitted dose curve at least 0.9, where 1 is the maximum; inactive means score below 0.9); details: BioMAP 3C HUVEC, VCAM1 ELISA, cytokine-stimulated; actives raise or lower the signal
In short: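 Human umbilical vein endothelial cells (3C system), biomarker read by ELISA 24 h after dosing; bidirectional fit against DMSO baseline. Cytotoxicity tracked by SRB total-protein staining in parallel cultures at biomarker time.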

[6] = BSK_4H_Eotaxin3: BioMAP Diversity Plus: 4H Assay for Eotaxin 3 Biomarker Activity (AID 2283000; active means hit-call score of the fitted dose curve at least 0.9, where 1 is the maximum; inactive means score below 0.9); details: primary human endothelial cells (HUVEC); actives raise or lower the signal
In short: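 Endothelial primary cells (human umbilical vein) exposed to compound for 24 h. ELISA detection of Eotaxin-3.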

[7] = read-out: Intercellular Adhesion Molecule 1 (ICAM1), ICAM1 (gene 3383); experiment: BSK_3C_ICAM1: BioMAP Diversity Plus: 3C Assay for Intercellular Adhesion Molecule 1 (ICAM1) Biomarker Activity (AID 2283003; active means hit-call score of the fitted dose curve at least 0.9, where 1 is the maximum; inactive means score below 0.9); details: primary human endothelial cells (HUVEC); actives raise or lower the signal
In short: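 Primary human umbilical vein endothelial cells in the BioMAP 3C system were exposed to chemicals for 24 h, then ICAM-1 was quantified by ELISA. Activity was fitted bidirectionally against the DMSO negative control baseline.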

[8] = BSK_3C_Proliferation: Cell Proliferation Assessment in the BioMAP Diversity Plus: 3C Assay (AID 2283006; active means hit-call score of the fitted dose curve at least 0.9, where 1 is the maximum; inactive means score below 0.9;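 further: potency may reflect either rise or fall in cell number versus DMSO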); details: primary human endothelial cells (HUVEC)
In short: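 Human umbilical vein endothelial cells were grown sub-confluent and exposed to chemical for 48 h, then fixed with 10% TCA and stained with 0.1% sulforhodamine B; absorbance at 560 nm gave relative cell number, fitted bidirectionally against DMSO baseline.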

[9] = target: Peroxisome proliferator-activated receptor gamma (Homo sapiens) (UniProt P37231); experiment: ATG_PPARg_TRANS: Attagene TRANS-FACTORIAL HepG2 Assay for human Peroxisome Proliferator-activated Receptor-gamma (PPARg) (AID 2283007)
In short: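 A TRANS-format multiplexed reporter assay measures activity of an exogenous chimeric NR-Gal4 protein in HepG2 cells. After 24 h of chemical exposure, reporter transcripts are amplified, fluorescently labelled and sized by capillary electrophoresis, with gain of signal scored against DMSO.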

[10] = target: Nuclear receptor subfamily 1 group I member 2 (Homo sapiens) (UniProt O75469); experiment: ATG_PXR_TRANS: Attagene TRANS-FACTORIAL HepG2 Assay for human Pregnane X Receptor (PXR) (AID 2283008)
In short: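 Measures mRNA induction of a GAL4-UAS-driven reporter in human HepG2 cells transiently expressing PXR fused to Gal4, following 24 h treatment. DMSO served as negative control and baseline.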

[11] = target: human Retinoic Acid Receptor gamma (RARg), RARG (gene 5916) (UniProt P13631); experiment: ATG_RARg_TRANS: Attagene TRANS-FACTORIAL HepG2 Assay for human Retinoic Acid Receptor gamma (RARg) (AID 2283009)
In short: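 HepG2 cells transiently transfected with multiplexed reporter units expressing chimeric RARg-GAL4 and GAL4-UAS-driven reporters; 24 h compound exposure. Reporter mRNA quantified by RT-PCR with fluorescent labelling and capillary electrophoresis; gain-of-signal fitted relative to DMSO baseline.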

[12] = target: human RAR-related Orphan Receptor beta (RORb), RORB (gene 6096) (UniProt Q92753); experiment: ATG_RORb_TRANS: Attagene TRANS-FACTORIAL HepG2 Assay for human RAR-related Orphan Receptor beta (RORb) (AID 2283010)
In short: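 HepG2 cells were transiently transfected with multiplexed GAL4-UAS reporter units expressing chimeric nuclear receptor–GAL4 proteins, then dosed for 24 h. Reporter mRNA was quantified by RT-PCR with fluorescent labelling and capillary electrophoresis; gain of signal was fitted relative to DMSO.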

[13] = target: Retinoic acid receptor RXR-alpha (Homo sapiens) (UniProt P19793); experiment: ATG_RXRa_TRANS: Attagene TRANS-FACTORIAL HepG2 Assay for human Retinoid X Receptor alpha (RXRa) (AID 2283012)
In short: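 HepG2 cells transiently transfected with multiplexed GAL4-UAS reporter units and chimeric NR-GAL4 fusions, dosed 24 h. Reporter mRNA measured by RT-PCR, FAM labelling, HpaI digestion and capillary electrophoresis; gain-of-signal fitted relative to DMSO baseline.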

[14] = target: human Thyroid Receptor alpha (THRa1), THRA (gene 7067) (UniProt P10827); experiment: ATG_THRa1_TRANS: Attagene TRANS-FACTORIAL HepG2 Assay for human Thyroid Receptor alpha (THRa1) (AID 2283014)
In short: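 First, HepG2 cells receive multiple GAL4-UAS reporter units and the chimeric receptor. They are then dosed for 24 h, after which RNA is reverse-transcribed, amplified, labelled, HpaI-cut and sized by capillary electrophoresis; gain relative to DMSO is scored.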

[15] = target: human Peroxisome Proliferator-activated Receptor alpha (PPARa), PPARA (gene 5465) (UniProt Q07869); experiment: ATG_PPARa_TRANS: Attagene TRANS-FACTORIAL HepG2 Assay for human Peroxisome Proliferator-activated Receptor alpha (PPARa) (AID 2283001);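 on AC50: potency for gain of reporter signal over DMSO so agonist or activator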
In short: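 Measures transcriptional activity of an exogenous chimeric PPARa-Gal4 protein in transiently transfected HepG2 cells after 24 h dosing. Reporter mRNA quantified via RT-PCR and capillary electrophoresis; DMSO served as negative control.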

[16] = target: human Peroxisome Proliferator-activated Receptor delta (PPARd), PPARD (gene 5467) (UniProt Q03181); experiment: ATG_PPARd_TRANS: Attagene TRANS-FACTORIAL HepG2 Assay for human Peroxisome Proliferator-activated Receptor delta (PPARd) (AID 2283002)
In short: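 HepG2 cells transiently transfected with GAL4-UAS multiplexed reporter units driven by exogenous chimeric NR-GAL4 proteins; 24 h compound exposure. Reporter mRNA measured by RT-PCR, 6-FAM primer extension, HpaI digestion and capillary electrophoresis; gain of signal fitted relative to DMSO.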

[17] = target: Retinoic acid receptor alpha (Homo sapiens) (UniProt P10276); experiment: ATG_RARa_TRANS: Attagene TRANS-FACTORIAL HepG2 Assay for human Retinoic Acid Receptor alpha (RARa) (AID 2283005)
In short: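 HepG2 transiently transfected with multiplex GAL4-UAS reporter units including a human RARa–GAL4 chimera; 24 h compound exposure. Reporter mRNA quantified by RT-PCR, 6-FAM labeling and capillary electrophoresis; gain of signal versus DMSO.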

[18] = target: human Retinoid X Receptor beta (RXRb), RXRB (gene 6257) (UniProt P28702); experiment: ATG_RXRb_TRANS: Attagene TRANS-FACTORIAL HepG2 Assay for human Retinoid X Receptor beta (RXRb) (AID 2283013)
In short: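 HepG2 cells transiently transfected with multiplexed reporter units driven by GAL4-UAS and exogenous chimeric NR-Gal4 proteins; treated 24 h. Reporter mRNA measured by RT-PCR, 6-FAM labelling and capillary electrophoresis; gain-of-signal fitted versus DMSO baseline.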

[19] = target: human Retinoic Acid Receptor beta (RARb), RARB (gene 5915) (UniProt P10826); experiment: ATG_RARb_TRANS: Attagene TRANS-FACTORIAL HepG2 Assay for human Retinoic Acid Receptor beta (AID 2283004)
In short: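 HepG2, transient MRTU transfection, NR–Gal4 chimera, 24 h treatment; RT-PCR plus CE fluorescence detection of reporter mRNA; gain of signal vs DMSO.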

Sequence of human Thyroid Receptor alpha (THRa1), THRA (gene 7067) (P10827 whole entry, looked up, the tested form may be a part): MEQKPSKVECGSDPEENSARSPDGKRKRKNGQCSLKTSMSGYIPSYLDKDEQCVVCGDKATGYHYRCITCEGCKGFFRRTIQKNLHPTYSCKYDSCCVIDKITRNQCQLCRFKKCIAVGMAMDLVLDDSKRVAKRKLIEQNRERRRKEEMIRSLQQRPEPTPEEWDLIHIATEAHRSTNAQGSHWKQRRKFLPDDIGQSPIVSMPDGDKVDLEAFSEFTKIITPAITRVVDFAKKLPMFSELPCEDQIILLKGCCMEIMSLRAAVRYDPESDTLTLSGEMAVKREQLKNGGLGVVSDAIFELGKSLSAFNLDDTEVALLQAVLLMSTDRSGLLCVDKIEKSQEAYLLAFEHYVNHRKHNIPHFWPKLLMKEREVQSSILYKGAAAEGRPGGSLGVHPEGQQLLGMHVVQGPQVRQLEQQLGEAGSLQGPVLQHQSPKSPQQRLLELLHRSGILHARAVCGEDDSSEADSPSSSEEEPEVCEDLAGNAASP
Sequence of Cellular tumor antigen p53 (Homo sapiens) (P04637 whole entry, looked up): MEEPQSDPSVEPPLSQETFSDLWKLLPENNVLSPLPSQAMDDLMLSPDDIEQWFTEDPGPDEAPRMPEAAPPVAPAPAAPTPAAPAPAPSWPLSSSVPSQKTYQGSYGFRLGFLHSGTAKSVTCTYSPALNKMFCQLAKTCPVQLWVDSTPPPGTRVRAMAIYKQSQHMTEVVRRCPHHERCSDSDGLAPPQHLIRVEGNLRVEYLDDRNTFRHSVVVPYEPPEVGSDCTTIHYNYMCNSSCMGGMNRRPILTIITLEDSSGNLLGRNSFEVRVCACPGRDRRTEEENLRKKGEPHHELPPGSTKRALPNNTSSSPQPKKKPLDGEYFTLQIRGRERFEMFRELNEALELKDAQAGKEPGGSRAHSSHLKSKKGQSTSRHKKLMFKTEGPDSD
Sequence of Peroxisome proliferator-activated receptor gamma (Homo sapiens) (P37231 whole entry, looked up, the tested form may be a part): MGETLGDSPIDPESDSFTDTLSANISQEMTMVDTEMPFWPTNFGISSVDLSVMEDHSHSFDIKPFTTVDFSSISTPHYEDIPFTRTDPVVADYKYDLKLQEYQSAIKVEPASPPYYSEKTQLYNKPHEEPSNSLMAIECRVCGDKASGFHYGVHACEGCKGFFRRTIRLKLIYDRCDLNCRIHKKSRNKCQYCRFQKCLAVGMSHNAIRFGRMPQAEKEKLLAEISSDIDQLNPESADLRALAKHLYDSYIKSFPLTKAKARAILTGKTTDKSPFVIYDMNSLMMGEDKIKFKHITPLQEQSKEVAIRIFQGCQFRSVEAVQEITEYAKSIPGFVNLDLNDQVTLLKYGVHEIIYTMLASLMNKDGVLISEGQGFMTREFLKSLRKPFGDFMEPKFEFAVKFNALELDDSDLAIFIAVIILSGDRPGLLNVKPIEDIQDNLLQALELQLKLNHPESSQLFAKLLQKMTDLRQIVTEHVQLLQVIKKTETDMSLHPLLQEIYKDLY
Sequence of Nuclear receptor subfamily 1 group I member 2 (Homo sapiens) (O75469 whole entry, looked up, the tested form may be a part): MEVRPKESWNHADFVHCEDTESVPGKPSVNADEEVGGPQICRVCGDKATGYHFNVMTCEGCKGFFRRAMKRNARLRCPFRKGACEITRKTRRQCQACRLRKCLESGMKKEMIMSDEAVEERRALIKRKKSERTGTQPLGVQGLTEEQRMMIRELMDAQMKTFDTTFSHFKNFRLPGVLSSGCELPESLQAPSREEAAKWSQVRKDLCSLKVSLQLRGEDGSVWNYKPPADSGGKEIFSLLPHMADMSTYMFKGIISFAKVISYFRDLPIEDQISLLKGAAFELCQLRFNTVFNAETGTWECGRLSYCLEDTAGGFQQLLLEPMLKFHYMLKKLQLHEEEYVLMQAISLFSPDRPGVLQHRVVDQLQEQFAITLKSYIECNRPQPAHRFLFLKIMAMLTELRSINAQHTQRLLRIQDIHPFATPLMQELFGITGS
Sequence of Retinoic acid receptor alpha (Homo sapiens) (P10276 whole entry, looked up, the tested form may be a part): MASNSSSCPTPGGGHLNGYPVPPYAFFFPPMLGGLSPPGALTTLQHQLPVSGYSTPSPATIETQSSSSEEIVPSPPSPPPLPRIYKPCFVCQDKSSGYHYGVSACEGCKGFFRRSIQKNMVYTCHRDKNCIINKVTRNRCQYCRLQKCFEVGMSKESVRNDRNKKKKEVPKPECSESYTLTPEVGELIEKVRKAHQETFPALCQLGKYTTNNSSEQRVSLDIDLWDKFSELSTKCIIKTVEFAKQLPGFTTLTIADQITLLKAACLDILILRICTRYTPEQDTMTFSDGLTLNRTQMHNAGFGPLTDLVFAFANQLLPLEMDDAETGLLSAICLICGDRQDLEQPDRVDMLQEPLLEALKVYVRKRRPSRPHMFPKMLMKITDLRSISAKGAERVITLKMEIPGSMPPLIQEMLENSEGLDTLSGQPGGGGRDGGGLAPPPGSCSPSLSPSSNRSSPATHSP
Sequence of human Retinoic Acid Receptor beta (RARb), RARB (gene 5915) (P10826 whole entry, looked up, the tested form may be a part): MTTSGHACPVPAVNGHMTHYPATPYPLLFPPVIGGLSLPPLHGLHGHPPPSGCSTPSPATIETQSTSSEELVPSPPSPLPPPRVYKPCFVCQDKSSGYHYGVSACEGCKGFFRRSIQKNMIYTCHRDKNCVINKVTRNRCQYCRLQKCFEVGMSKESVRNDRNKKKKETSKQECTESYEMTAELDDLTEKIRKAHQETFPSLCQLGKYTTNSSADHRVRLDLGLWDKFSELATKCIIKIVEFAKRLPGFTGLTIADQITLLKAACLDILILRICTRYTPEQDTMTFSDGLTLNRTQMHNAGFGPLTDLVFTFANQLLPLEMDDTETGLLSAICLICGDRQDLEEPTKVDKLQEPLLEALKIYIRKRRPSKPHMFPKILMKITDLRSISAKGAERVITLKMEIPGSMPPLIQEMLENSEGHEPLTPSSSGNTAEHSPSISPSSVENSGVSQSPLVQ
Sequence of human Retinoic Acid Receptor gamma (RARg), RARG (gene 5916) (P13631 whole entry, looked up, the tested form may be a part): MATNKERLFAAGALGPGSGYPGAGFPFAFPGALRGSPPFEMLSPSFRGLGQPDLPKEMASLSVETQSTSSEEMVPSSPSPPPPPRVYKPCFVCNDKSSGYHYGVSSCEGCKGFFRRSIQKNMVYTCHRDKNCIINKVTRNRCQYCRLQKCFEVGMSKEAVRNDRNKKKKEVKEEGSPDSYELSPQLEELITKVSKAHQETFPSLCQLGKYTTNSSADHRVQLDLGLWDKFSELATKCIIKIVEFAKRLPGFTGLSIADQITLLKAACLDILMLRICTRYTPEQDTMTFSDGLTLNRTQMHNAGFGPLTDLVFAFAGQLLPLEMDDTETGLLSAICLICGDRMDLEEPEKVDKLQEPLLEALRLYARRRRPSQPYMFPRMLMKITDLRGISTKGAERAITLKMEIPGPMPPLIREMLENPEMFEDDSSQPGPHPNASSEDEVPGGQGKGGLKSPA
Sequence of human RAR-related Orphan Receptor beta (RORb), RORB (gene 6096) (Q92753 whole entry, looked up, the tested form may be a part): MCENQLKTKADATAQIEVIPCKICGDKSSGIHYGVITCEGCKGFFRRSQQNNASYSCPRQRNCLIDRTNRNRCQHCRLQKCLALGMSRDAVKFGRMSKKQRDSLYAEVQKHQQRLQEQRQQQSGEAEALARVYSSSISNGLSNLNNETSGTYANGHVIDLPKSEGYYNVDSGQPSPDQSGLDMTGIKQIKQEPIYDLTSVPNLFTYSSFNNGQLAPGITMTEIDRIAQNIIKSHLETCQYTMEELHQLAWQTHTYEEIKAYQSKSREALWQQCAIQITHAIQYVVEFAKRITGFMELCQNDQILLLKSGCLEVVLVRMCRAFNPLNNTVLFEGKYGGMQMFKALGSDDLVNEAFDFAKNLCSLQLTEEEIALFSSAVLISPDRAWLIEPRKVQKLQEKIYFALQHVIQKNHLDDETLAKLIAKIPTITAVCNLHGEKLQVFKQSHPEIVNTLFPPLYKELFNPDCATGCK
Sequence of human Peroxisome Proliferator-activated Receptor alpha (PPARa), PPARA (gene 5465) (Q07869 whole entry, looked up, the tested form may be a part): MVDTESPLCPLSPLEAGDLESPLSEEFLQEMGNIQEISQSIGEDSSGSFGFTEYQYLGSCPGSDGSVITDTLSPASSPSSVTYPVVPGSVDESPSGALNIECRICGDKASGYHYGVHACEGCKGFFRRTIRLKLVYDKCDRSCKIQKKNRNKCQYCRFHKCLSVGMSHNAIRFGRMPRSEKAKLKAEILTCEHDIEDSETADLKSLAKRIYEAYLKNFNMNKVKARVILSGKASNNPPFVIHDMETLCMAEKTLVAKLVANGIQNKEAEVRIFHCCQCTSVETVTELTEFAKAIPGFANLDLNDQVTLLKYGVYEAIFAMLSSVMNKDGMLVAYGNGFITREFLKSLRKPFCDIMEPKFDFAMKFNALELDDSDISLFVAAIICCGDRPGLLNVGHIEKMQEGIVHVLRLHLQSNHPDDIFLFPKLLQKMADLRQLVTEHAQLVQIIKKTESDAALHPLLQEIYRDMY
Sequence of human Peroxisome Proliferator-activated Receptor delta (PPARd), PPARD (gene 5467) (Q03181 whole entry, looked up, the tested form may be a part): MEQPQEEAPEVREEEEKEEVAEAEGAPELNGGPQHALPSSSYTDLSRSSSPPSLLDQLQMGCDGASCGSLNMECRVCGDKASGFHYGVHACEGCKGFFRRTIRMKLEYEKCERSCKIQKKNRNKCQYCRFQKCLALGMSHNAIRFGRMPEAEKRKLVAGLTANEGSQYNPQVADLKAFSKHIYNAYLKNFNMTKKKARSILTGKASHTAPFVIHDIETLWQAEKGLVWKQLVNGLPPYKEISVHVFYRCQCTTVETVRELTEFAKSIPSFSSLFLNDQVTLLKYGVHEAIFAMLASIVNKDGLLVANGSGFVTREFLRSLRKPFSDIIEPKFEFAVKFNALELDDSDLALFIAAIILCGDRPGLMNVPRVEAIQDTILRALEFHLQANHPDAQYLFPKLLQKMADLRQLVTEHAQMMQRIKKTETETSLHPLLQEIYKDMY

SMILES: OC(Cc1ccccc1Cl)(Cn1[nH]cnc1=S)C1(Cl)CC1 (stereo unspecified)
- outcome [1]: inactive
- AC50 [2]: 75.7 µM (active)
- outcome [3]: inactive
- AC50 [4]: 20 µM (active)
- outcome [5]: inactive
- AC50 [6]: 20 µM (active)
- outcome [7]: inactive
- AC50 [8]: 30.7 µM (active)
- AC50 [9]: 59.8 µM (active)
- AC50 [10]: 17.7 µM (active)
- outcome [11]: inactive
- outcome [12]: inactive
- outcome [13]: inactive
- AC50 [14]: 27.8 µM (active)

SMILES: c1csc(-c2ccc(-c3cccs3)s2)c1
- AC50 [1]: 1.62 µM (active)
- outcome [2]: inactive
- outcome [15]: inactive
- outcome [16]: inactive
- AC50 [9]: 1.7 µM (active)
- AC50 [10]: 8.5 µM (active)
- outcome [11]: inactive
- outcome [12]: inactive
- outcome [13]: inactive
- outcome [14]: inactive

SMILES: Cc1c([N+](=O)[O-])c(C)c([N+](=O)[O-])c(C(C)(C)C)c1[N+](=O)[O-]
- outcome [1]: inactive
- outcome [2]: inactive
- outcome [3]: inactive
- AC50 [4]: 20 µM (active)
- AC50 [5]: 20 µM (active)
- AC50 [6]: 28.2 µM (active)
- AC50 [7]: 20 µM (active)
- outcome [17]: inactive
- AC50 [8]: 26.8 µM (active)
- outcome [9]: inactive
- AC50 [10]: 2.05 µM (active)
- outcome [11]: inactive
- AC50 [13]: 9.15 µM (active)
- AC50 [18]: 1.12 µM (active)

SMILES: OC[P+](CO)(CO)CO
- outcome [1]: inactive
- outcome [2]: inactive
- outcome [15]: inactive
- outcome [16]: inactive
- outcome [19]: inactive
- outcome [9]: inactive
- outcome [11]: inactive
- outcome [13]: inactive
- outcome [14]: inactive

SMILES: N#Cc1ccncc1
- outcome [1]: inactive
- outcome [2]: inactive
- outcome [15]: inactive
- outcome [16]: inactive
- outcome [19]: inactive
- outcome [17]: inactive
- outcome [10]: inactive
- outcome [11]: inactive
- outcome [12]: inactive
- outcome [13]: inactive
- outcome [18]: inactive
- outcome [14]: inactive

SMILES: c1cc[c]([Sb]([c]2ccccc2)[c]2ccccc2)cc1
- outcome [1]: inactive
- outcome [2]: inactive
- outcome [15]: inactive
- outcome [16]: inactive
- AC50 [9]: 23.5 µM (active)
- AC50 [10]: 8.18 µM (active)
- outcome [13]: inactive
- AC50 [18]: 4.36 µM (active)
- outcome [14]: inactive

SMILES: COc1ccc(N)cc1
- outcome [1]: inactive
- outcome [2]: inactive
- outcome [15]: inactive
- outcome [16]: inactive
- outcome [9]: inactive
- outcome [10]: inactive
- outcome [12]: inactive
- outcome [14]: inactive

SMILES: Cc1cccc(N=Nc2ccc(N(C)C)cc2)c1
- outcome [1]: inactive
- outcome [2]: inactive
- outcome [15]: inactive
- outcome [16]: inactive
- outcome [9]: inactive
- outcome [10]: inactive
- outcome [12]: inactive
- outcome [13]: inactive
- outcome [18]: inactive

SMILES: CN(C)c1ccc(N=O)cc1
- outcome [1]: inactive
- AC50 [2]: 44.6 µM (active)
- outcome [15]: inactive
- outcome [16]: inactive
- outcome [19]: inactive
- outcome [17]: inactive
- outcome [9]: inactive
- outcome [10]: inactive
- outcome [11]: inactive
- outcome [12]: inactive
- outcome [18]: inactive
- outcome [14]: inactive

SMILES: C=CC(=O)OCC(COC(=O)C=C)(COC(=O)C=C)COC(=O)C=C
- AC50 [1]: 8.16 µM (active)
- AC50 [2]: 8.93 µM (active)
- AC50 [15]: 100 µM (active)
- outcome [16]: inactive
- AC50 [9]: 100 µM (active)
- outcome [11]: inactive
- outcome [12]: inactive
- AC50 [18]: 100 µM (active)
- outcome [14]: inactive

SMILES: O=C(Nc1ccc(Br)cc1)c1cc(Br)cc(Br)c1O
- AC50 [1]: 5.3 µM (active)
- AC50 [2]: 100 µM (active)
- AC50 [15]: 4.97 µM (active)
- outcome [16]: inactive
- outcome [17]: inactive
- AC50 [9]: 11.7 µM (active)
- AC50 [10]: 4.69 µM (active)
- outcome [11]: inactive
- outcome [12]: inactive
- outcome [14]: inactive
